Measurements from PubChem BioAssay (NCI).
The panel holds about 79,000 compounds, 15% with a hit somewhere; the sample as a whole holds those more often. Unmarked numbers belong to inactive results. The source made the active and inactive calls. Rule as the data show it: active = growth inhibition above about 70%; inactive = the rest.

assay: NCI Yeast Anticancer Drug Screen. Data for the bub3 strain (AID 167); conditions: S. cerevisiae bub3 mutant strain, at 5.0 µM (retest, dose inferred, filed as 0.5), stronger effect = higher value
In short: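 In this screen, a yeast mutant lacking normal mitotic checkpoint function is challenged with compound. Relative growth versus vehicle gives the inhibition value.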

Row | SMILES | growth inhibition
1 | Clc1cc2n[nH]nc2c(Cl)c1Cl | -13%
2 | NSc1ccc(N)s1 | -3%
3 | O=C1C2=C(CCCC2)C(=O)C(Cl)C1Cl (stereo not drawn) | 56%
4 | O=C(COc1ccc2ccccc2c1)NC1c2ccccc2Oc2ccccc21 | 92% (active)
5 | COc1ccc(-c2cc(-c3ccco3)c(C#N)c(=S)n2C2OC(CO)C(O)C(O)C2O)cc1 (stereo not drawn) | 2%
6 | Clc1cccc(Cl)c1C(Nc1nncs1)Nc1nncs1 | -11%
7 | COC([C@@H](OC(=O)c1ccccc1)[C@H](OC(=O)c1ccccc1)C(O)COC(=O)c1ccccc1)n1cc(C)c(=O)[nH]c1=O (stereo partly drawn) | -19%
8 | C1=C(c2c(-c3ccccc3)[nH]c3ccccc23)Cc2ccccc21 | -3%
9 | CC12C(=O)OC(=O)C1C1c3ccccc3C2c2ccccc21 (stereo not drawn) | 54%
10 | O=C(N/C(=C\c1ccc(/C=C(\NC(=O)c2ccccc2)c2nc3ccccc3s2)cc1)c1nc2ccccc2s1)c1ccccc1 | 60%
11 | COS(=O)c1cc(Cl)cc(Cl)c1OC(=O)CSSCC(=O)Oc1c(Cl)cc(Cl)cc1S(=O)OC (stereo not drawn) | 92% (active)
12 | COc1cc2c3c(c4ccc(OC)c(OC)c4c2cc1OC)CN1CCC[C@@H]1C3 | 8%
13 | N#CSC#CCCC#CSC#N | 100% (active)
14 | Nc1nc(-c2ccc(Cl)cc2)c(N=Nc2ccc(Br)cc2)s1 | -17%
15 | CC(=O)C(C(C)=O)C1C=CC=CC=C1 | -73%
16 | CCCCN(C(=O)c1ccccc1)C1CCC(=O)c2[nH]c3ccccc3c21 (stereo not drawn) | -18%
17 | S=C(Nc1ccc(Cl)c(Cl)c1)N1c2ccccc2-n2cccc2C1c1cccnc1 (stereo not drawn) | 72% (active)
18 | O=C1CCC(Cc2ccc(C(F)(F)F)cc2)C(=O)N1 (stereo not drawn) | -2%
19 | Oc1cc(O)c2c(c1)OC(c1ccc(O)c(O)c1)C(OC1(c3cc(O)c(O)c(O)c3)Oc3cc(O)cc(O)c3C(O)C1O)C2 (stereo not drawn) | 8%
20 | Cc1cccc(N=Nc2ccc(O)cc2)c1 | -72%

Row | SMILES | growth inhibition
21 | Cc1c2c(c(C)c3c4c(oc13)CCCC4)C=NCC2 | -8%
22 | CCOC(=O)C(=CCC1NCCc2c1[nH]c1ccccc21)C(=O)OCC (stereo not drawn) | 30%
23 | CCOC(=O)C1=C(c2ccccc2)SC(c2ccccc2)N(C(C)C)C1=O (stereo not drawn) | 4%
24 | CN(C)CCCNc1cc(/C=C/c2ccc([N+](=O)[O-])cc2)nc2ccccc12 | -6%
25 | CC(CN(C)C)C(=O)c1cn(C)c2ccccc12 (stereo not drawn) | -2%
26 | Nc1ccccc1/C=C/c1c[nH]c2ccccc12 | 28%
27 | Cc1c(CNc2ccc(Cl)c(Cl)c2Cl)cnc2nc(N)nc(N)c12 | 28%
28 | O=C(c1cccs1)N(C(=S)N1CCN(c2ccccn2)CC1)c1ccccc1 | -2%
29 | COc1ccccc1/C=C1\NC(=S)N(/C=C2\C(=O)Oc3ccccc3C2=O)C1=O | -27%
30 | Cc1cc(O)c(C)c(C)c1N=Nc1ccccc1 | -70%
31 | O=S1CCS(=O)C1c1ccccc1 (stereo not drawn) | -14%
32 | Cc1ccc2nc(-c3ccc(N)cc3)sc2c1 | 14%
33 | CC1OC(OC2C(Oc3c(-c4ccc(O)c(O)c4O)oc4cc(O)ccc4c3=O)OC(CO)C(O)C2O)C(O)C(O)C1O (stereo not drawn) | -1%
34 | O=C(OCc1ccccc1CN1CCOCC1)c1cccc(Br)c1 | 2%
35 | C=CCOCC(C)OC(=O)C(C)C (stereo not drawn) | -71%
36 | CC(C)(C)OC(=O)N[C@H]1CC2(C=C(Cl)C(=O)C(Cl)=C2)OC1=O | 14%
37 | CC(Nc1ccc(Cl)c(Cl)c1)c1ccncc1 (stereo not drawn) | -47%
38 | COc1ccccc1/C=C(\NC(=O)c1ccccc1)c1nc2ccccc2[nH]1 | 3%
39 | CCCCCCC(O)(CCCCCC)CCCCCC | 0%

same assay, conditions: S. cerevisiae bub3 mutant strain, at 50.0 µM (retest, dose inferred, filed as 5.0), stronger effect = higher value

Row | SMILES | growth inhibition
40 | Clc1cc2n[nH]nc2c(Cl)c1Cl | 48%
41 | NSc1ccc(N)s1 | 14%
42 | O=C1C2=C(CCCC2)C(=O)C(Cl)C1Cl (stereo not drawn) | 99% (active)
43 | O=C(COc1ccc2ccccc2c1)NC1c2ccccc2Oc2ccccc21 | 96% (active)
44 | COc1ccc(-c2cc(-c3ccco3)c(C#N)c(=S)n2C2OC(CO)C(O)C(O)C2O)cc1 (stereo not drawn) | 7%
45 | Clc1cccc(Cl)c1C(Nc1nncs1)Nc1nncs1 | 56%
46 | COC([C@@H](OC(=O)c1ccccc1)[C@H](OC(=O)c1ccccc1)C(O)COC(=O)c1ccccc1)n1cc(C)c(=O)[nH]c1=O (stereo partly drawn) | 28%
47 | C1=C(c2c(-c3ccccc3)[nH]c3ccccc23)Cc2ccccc21 | 58%
48 | CC12C(=O)OC(=O)C1C1c3ccccc3C2c2ccccc21 (stereo not drawn) | 90% (active)
49 | O=C(N/C(=C\c1ccc(/C=C(\NC(=O)c2ccccc2)c2nc3ccccc3s2)cc1)c1nc2ccccc2s1)c1ccccc1 | 60%
50 | COS(=O)c1cc(Cl)cc(Cl)c1OC(=O)CSSCC(=O)Oc1c(Cl)cc(Cl)cc1S(=O)OC (stereo not drawn) | 98% (active)
51 | COc1cc2c3c(c4ccc(OC)c(OC)c4c2cc1OC)CN1CCC[C@@H]1C3 | 98% (active)
52 | N#CSC#CCCC#CSC#N | 98% (active)
53 | Nc1nc(-c2ccc(Cl)cc2)c(N=Nc2ccc(Br)cc2)s1 | 91% (active)
54 | CC(=O)C(C(C)=O)C1C=CC=CC=C1 | 86% (active)
55 | CCCCN(C(=O)c1ccccc1)C1CCC(=O)c2[nH]c3ccccc3c21 (stereo not drawn) | 12%
56 | S=C(Nc1ccc(Cl)c(Cl)c1)N1c2ccccc2-n2cccc2C1c1cccnc1 (stereo not drawn) | 89% (active)
57 | O=C1CCC(Cc2ccc(C(F)(F)F)cc2)C(=O)N1 (stereo not drawn) | -2%
58 | Oc1cc(O)c2c(c1)OC(c1ccc(O)c(O)c1)C(OC1(c3cc(O)c(O)c(O)c3)Oc3cc(O)cc(O)c3C(O)C1O)C2 (stereo not drawn) | -4%
59 | Cc1cccc(N=Nc2ccc(O)cc2)c1 | 97% (active)

Row | SMILES | growth inhibition
60 | Cc1c2c(c(C)c3c4c(oc13)CCCC4)C=NCC2 | -78%
61 | CCOC(=O)C(=CCC1NCCc2c1[nH]c1ccccc21)C(=O)OCC (stereo not drawn) | 98% (active)
62 | CCOC(=O)C1=C(c2ccccc2)SC(c2ccccc2)N(C(C)C)C1=O (stereo not drawn) | 68%
63 | CN(C)CCCNc1cc(/C=C/c2ccc([N+](=O)[O-])cc2)nc2ccccc12 | 45%
64 | CC(CN(C)C)C(=O)c1cn(C)c2ccccc12 (stereo not drawn) | -4%
65 | Nc1ccccc1/C=C/c1c[nH]c2ccccc12 | 97% (active)
66 | Cc1c(CNc2ccc(Cl)c(Cl)c2Cl)cnc2nc(N)nc(N)c12 | 46%
67 | O=C(c1cccs1)N(C(=S)N1CCN(c2ccccn2)CC1)c1ccccc1 | 3%
68 | COc1ccccc1/C=C1\NC(=S)N(/C=C2\C(=O)Oc3ccccc3C2=O)C1=O | 37%
69 | Cc1cc(O)c(C)c(C)c1N=Nc1ccccc1 | -47%
70 | O=S1CCS(=O)C1c1ccccc1 (stereo not drawn) | 38%
71 | Cc1ccc2nc(-c3ccc(N)cc3)sc2c1 | 68%
72 | CC1OC(OC2C(Oc3c(-c4ccc(O)c(O)c4O)oc4cc(O)ccc4c3=O)OC(CO)C(O)C2O)C(O)C(O)C1O (stereo not drawn) | 0%
73 | O=C(OCc1ccccc1CN1CCOCC1)c1cccc(Br)c1 | 42%
74 | C=CCOCC(C)OC(=O)C(C)C (stereo not drawn) | -78%
75 | CC(C)(C)OC(=O)N[C@H]1CC2(C=C(Cl)C(=O)C(Cl)=C2)OC1=O | 83% (active)
76 | CC(Nc1ccc(Cl)c(Cl)c1)c1ccncc1 (stereo not drawn) | 99% (active)
77 | COc1ccccc1/C=C(\NC(=O)c1ccccc1)c1nc2ccccc2[nH]1 | 88% (active)
78 | CCCCCCC(O)(CCCCCC)CCCCCC | -12%
